According to PubChem BioAssay (NCI):
About 79,000 compounds went through this panel and 15% of them were active in at least one assay; those are over-represented in the sample as a whole. Activity calls are given as the source filed them. Rule as the data show it: active = growth inhibition above about 70%; inactive = the rest.

Assays:
[1] = NCI Yeast Anticancer Drug Screen. Data for the rad52 strain (AID 147);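 also: 0% = growth of vehicle-treated control cultures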; conditions: S. cerevisiae rad52 mutant growth inhibition, hits give high values
Outline: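 Measured: yeast growth inhibition. System: strain with a defined DNA damage repair alteration. Reference: vehicle-treated control cultures.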

[2] = NCI Yeast Anticancer Drug Screen. Data for the wt1 strain (AID 149);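 also: 0% = growth of vehicle-treated wt1 cultures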; conditions: S. cerevisiae wt1 strain (SPY 50644) growth inhibition, hits give high values
Outline: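 Using yeast strain wt1, compound-induced growth inhibition was determined against vehicle-treated cultures.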

[3] = NCI Yeast Anticancer Drug Screen. Data for the rad50EPP+ strain (AID 151);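 also: 0% = growth of vehicle-treated control cultures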; conditions: S. cerevisiae rad50 mutant strain, hits give high values
Outline: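 One strain with a rad50 alteration (rad50EPP+) was compound-treated, its growth then compared to that of vehicle controls.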

[4] = NCI Yeast Anticancer Drug Screen. Data for the rad50 strain (AID 155);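 also: 0% = growth of vehicle-only cultures of the same strain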; conditions: S. cerevisiae rad50 strain growth inhibition, hits give high values
Outline: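 Relative growth inhibition (compound vs vehicle) was measured in yeast with a defined repair-gene alteration.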

[5] = NCI Yeast Anticancer Drug Screen. Data for the mec2-1 strain (AID 157); conditions: S. cerevisiae mec2-1 strain, hits give high values
Outline: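 Test agents were screened against the mec2-1 yeast strain, with defined DNA repair or cell cycle alteration. Growth was scored as inhibition against vehicle-only controls.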

[6] = NCI Yeast Anticancer Drug Screen. Data for the rad14 strain (AID 159);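 also: 0% = growth of vehicle-treated control cultures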; conditions: S. cerevisiae rad14 strain growth inhibition, hits give high values
Outline: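 Screen for anticancer potential: a yeast strain altered in DNA damage repair is grown with compound, and reduced growth is quantified against vehicle controls.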

[7] = NCI Yeast Anticancer Drug Screen. Data for the sgs1 mgt1 strain (AID 161);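 also: 0% = growth of cultures given vehicle only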; conditions: S. cerevisiae sgs1 mgt1 strain, hits give high values
Outline: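 Mutant yeast exposed to compound; growth scored against vehicle-only wells.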

[8] = NCI Yeast Anticancer Drug Screen. Data for the CLN2oe strain (AID 163);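 also: 0% = growth of vehicle-only control cultures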; conditions: S. cerevisiae CLN2oe strain, hits give high values
Outline: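 Here, growth inhibition in a cell-cycle-altered yeast strain after compound exposure was quantified against vehicle control growth.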

[9] = NCI Yeast Anticancer Drug Screen. Data for the cln2 rad14 strain (AID 165);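 also: 0% = growth equal to vehicle treated cultures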; conditions: S. cerevisiae cln2 rad14 strain, hits give high values
Outline: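 Growth of compound-exposed yeast (cln2 rad14 genotype) measured and expressed as inhibition relative to vehicle.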

[10] = NCI Yeast Anticancer Drug Screen. Data for the bub3 strain (AID 167); conditions: S. cerevisiae bub3 mutant strain, hits give high values
Outline: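 Screening used yeast with an engineered genetic alteration affecting cell cycle control. Compound-exposed cultures were compared with vehicle cultures, and reduced growth was taken as inhibition.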

[11] = NCI Yeast Anticancer Drug Screen. Data for the wt2 strain (AID 169);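 also: 0% = growth of vehicle-treated yeast cultures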; conditions: S. cerevisiae wt2 strain growth inhibition, hits give high values
Outline: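 Genetically defined yeast strains from a DNA-repair/cell-cycle panel were used. Compound-exposed yeast growth was measured, and the inhibition was calculated relative to vehicle treatment.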

[12] = NCI Yeast Anticancer Drug Screen. Data for the mlh1 strain (AID 171);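 also: 0% = growth of vehicle-treated control cultures of the same strain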; conditions: S. cerevisiae mlh1 strain growth inhibition, hits give high values
Outline: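 Here the genetically defined yeast mutant is grown with each compound, and the extent to which its growth falls below that of vehicle-exposed cells is reported.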

[13] = NCI Yeast Anticancer Drug Screen. Data for the sgs1 strain (AID 173);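 also: 0% = growth of vehicle-only control cultures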; conditions: S. cerevisiae sgs1 mutant, hits give high values
Outline: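 Relative growth inhibition, referenced to vehicle, was determined in a yeast strain with a defined alteration affecting DNA damage repair or cell cycle control after compound exposure.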

[14] = NCI Yeast Anticancer Drug Screen. Data for the mlh1 rad18 strain (AID 175); conditions: S. cerevisiae mlh1 rad18 strain growth inhibition, hits give high values
Outline: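 In this whole-cell yeast screen, a strain with altered DNA damage repair is challenged with compound, and its growth is measured against matched vehicle-treated controls.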

[15] = NCI Yeast Anticancer Drug Screen. Data for the rad18 strain (AID 177); conditions: S. cerevisiae rad18 mutant growth inhibition, hits give high values
Outline: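 Screen uses a yeast strain with a defined lesion in DNA damage repair; compound effect is read as loss of growth compared to untreated vehicle cultures.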

[16] = NCI Yeast Anticancer Drug Screen. Data for the mgt1 strain (AID 153); conditions: S. cerevisiae mgt1 mutant growth inhibition, hits give high values
Outline: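 After exposure of the mgt1 yeast mutant to compound, growth was measured and reported as inhibition compared with vehicle controls.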

[17] = at 5.0 µM (retest, dose inferred, filed as 0.5)
[18] = at 50.0 µM (retest, dose inferred, filed as 5.0)

Measured: growth inhibition

C[n+]1c(/C=C/c2ccc(/C=N/NC(=O)c3ccc(C(=O)N/N=C/c4ccc(/C=C/c5cn6ccccc6[n+]5C)cc4)cc3)cc2)cn2ccccc21
active: [1]; at 1.2 µM 80% | [1]; at 3.7 µM 97% | [1]; at 11.0 µM 97% | [1]; at 33.0 µM 96% | [1]; at 100.0 µM 93% | [2]; at 3.7 µM 88% | [2]; at 11.0 µM 95% | [2]; at 33.0 µM 97% | [2]; at 100.0 µM 95% | [3]; at 3.7 µM 97% | [3]; at 11.0 µM 95% | [3]; at 33.0 µM 95% | [3]; at 100.0 µM 91% | [4]; at 1.2 µM 87% | [4]; at 3.7 µM 98% | [4]; [17] 79% | [4]; at 11.0 µM 97% | [4]; at 33.0 µM 95% | [4]; [18] 96% | [4]; at 50.0 µM 88.7% | [4]; at 100.0 µM 89% | [5]; at 3.7 µM 99% | [5]; [17] 92% | [5]; at 11.0 µM 98% | [5]; at 33.0 µM 97% | [5]; [18] 98% | [5]; at 50.0 µM 90.8% | [5]; at 100.0 µM 94% | [6]; at 3.7 µM 98% | [6]; at 11.0 µM 97% | [6]; at 33.0 µM 97% | [6]; at 100.0 µM 92% | [7]; [18] 98% | [7]; at 50.0 µM 85.7% | [8]; at 3.7 µM 91% | [8]; at 11.0 µM 91% | [8]; at 33.0 µM 95% | [8]; at 100.0 µM 89% | [9]; [18] 98% | [9]; at 50.0 µM 85.7% | [10]; at 3.7 µM 98% | [10]; at 11.0 µM 98% | [10]; at 33.0 µM 97% | [10]; at 50.0 µM 90.9% | [10]; at 100.0 µM 93% | [11]; at 3.7 µM 98% | [11]; at 11.0 µM 96% | [11]; at 33.0 µM 98% | [11]; at 100.0 µM 97% | [12]; at 3.7 µM 99% | [12]; at 11.0 µM 98% | [12]; at 33.0 µM 97% | [12]; at 100.0 µM 94% | [13]; at 3.7 µM 98% | [13]; at 11.0 µM 99% | [13]; at 33.0 µM 98% | [13]; at 100.0 µM 95% | [14]; [17] 90% | [14]; [18] 98% | [14]; at 50.0 µM 91.7% | [15]; at 3.7 µM 98% | [15]; at 11.0 µM 95% | [15]; at 33.0 µM 96% | [15]; at 100.0 µM 93%
inactive: [2]; at 1.2 µM 25% | [3]; at 1.2 µM 58% | [5]; at 1.2 µM 62% | [6]; at 1.2 µM 62% | [7]; [17] 64% | [8]; at 1.2 µM 47% | [9]; [17] 33% | [10]; at 1.2 µM 41% | [10]; [17] 8% | [10]; [18] 4% | [11]; at 1.2 µM 45% | [12]; at 1.2 µM 52% | [13]; at 1.2 µM 56% | [15]; at 1.2 µM 46%

O=C(/C(=C/c1ccc(O)cc1)c1ccccc1)c1ccccc1
inactive: [1]; at 1.2 µM -52% | [1]; at 3.7 µM -55% | [1]; at 11.0 µM -14% | [2]; at 1.2 µM -22% | [2]; at 3.7 µM -13% | [2]; at 11.0 µM 35% | [3]; at 1.2 µM -5% | [3]; at 3.7 µM -2% | [3]; at 11.0 µM 1% | [3]; at 33.0 µM 15% | [3]; at 100.0 µM 9% | [16]; at 1.2 µM -4% | [16]; at 3.7 µM -2% | [16]; at 11.0 µM 51% | [5]; at 1.2 µM -27% | [5]; at 3.7 µM -20% | [5]; [17] -8% | [5]; at 11.0 µM 55% | [5]; at 50.0 µM 34.5% | [6]; at 1.2 µM -2% | [6]; at 3.7 µM 0% | [6]; at 11.0 µM 13% | [7]; [17] 39% | [8]; at 1.2 µM 8% | [8]; at 3.7 µM 10% | [8]; at 11.0 µM 61% | [9]; [17] 20% | [10]; at 1.2 µM 22% | [10]; at 3.7 µM 12% | [10]; [17] 2% | [11]; at 1.2 µM -38% | [11]; at 3.7 µM -31% | [11]; at 11.0 µM 33% | [12]; at 1.2 µM 6% | [12]; at 3.7 µM 24% | [12]; at 11.0 µM 68% | [14]; [17] 0% | [15]; at 1.2 µM -29% | [15]; at 3.7 µM -33% | [15]; at 11.0 µM 17%
active: [1]; at 33.0 µM 99% | [1]; at 100.0 µM 93% | [2]; at 33.0 µM 98% | [2]; at 100.0 µM 92% | [16]; at 33.0 µM 99% | [16]; at 100.0 µM 89% | [5]; at 33.0 µM 98% | [5]; [18] 97% | [5]; at 100.0 µM 85% | [6]; at 33.0 µM 99% | [6]; at 100.0 µM 94% | [7]; [18] 97% | [7]; at 50.0 µM 93% | [8]; at 33.0 µM 99% | [8]; at 100.0 µM 93% | [9]; [18] 97% | [9]; at 50.0 µM 92.5% | [10]; at 11.0 µM 82% | [10]; at 33.0 µM 99% | [10]; [18] 98% | [10]; at 50.0 µM 91.3% | [10]; at 100.0 µM 90% | [11]; at 33.0 µM 98% | [11]; at 100.0 µM 93% | [12]; at 33.0 µM 98% | [12]; at 100.0 µM 88% | [14]; [18] 98% | [14]; at 50.0 µM 84% | [15]; at 33.0 µM 98% | [15]; at 100.0 µM 86%
